Rows were chosen to be rich in hits. Some 13% of all compounds tested hit in one or more screens of this group.
Shiga inhibitor: Shiga toxin inhibition | AID 2315 | actives 9.2% (n = 290,000) | inhibition, % at 38.7 µM | Vero cells, Shiga toxin protein synthesis inhibition reporter; in the data active = inhibition mostly above about 28%, no sharp cut-off; inactive = mostly below about 43%; note: 0% is about no effect
Marburg entry inh: blocks Marburg virus binding to or entry into cells. AID 540276. Marburg virus pseudotyped entry inhibition, cell reporter. Potency, µM (top dose mostly 37.8 µM), inactives show at the top dose activity change, negative = inhibition, actives largely listed as inhibitors. actives 1.8% (n = 300,000); calls by dose curve; tested in HEK293 cells; note: potency is the fitted concentration of half-maximal effect; % is set by controls: 0 for no effect and ±100 for the full control effect
HCV inh: blocks hepatitis C virus | actives 3.4% (n = 340,000) | Huh7.5.1 HCVcc-Cre infection, luciferase reporter, 44 h | Potency, µM (highest dose often 41.8 µM), inactives show top-dose activity change, negative = inhibition, usual class: inhibitors; active = well fitted inhibition curve with a large enough effect; inconclusive = small, poorly fitted or top-dose-only effect, or another doubt; inactive = no such curve, though single readings can be large or run the other way; note: potency is the fitted concentration of half-maximal effect; % is set by controls: 0 for no effect and ±100 for the full control effect
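Luciferase read-out (15 sec integration) after a 15 min room-temperature substrate step quantifies HCVcc-Cre infection. Cells, 1,000 per well, had compound added 4 h post-plating, then virus at ~0.5 moi, and were cultured 44 h.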
FMDV inh: antivirals against foot and mouth disease virus. FMDV antiviral cell-based qHTS. AID 1159524. actives 1.2% (n = 410,000). Potency, µM (highest dose often 57.9 µM), for the others: at the top dose activity change, negative = inhibition, most hits filed as inhibitors; calls by dose curve; tested in HEK293T cells; note: read-out not given here; potency is the fitted concentration of half-maximal effect; % is set by controls: 0 for no effect and ±100 for the full control effect; nearly all actives have a fitted effect of over 45% in size
CHX counter: counter-screen for Shiga toxin inhibitors: cycloheximide protein synthesis inhibition | cell reporter, cycloheximide protein synthesis inhibition counterscreen | max response, % | actives 12% (n = 300,000) | AID 2314; in the data active = max response mostly above about 13%, no sharp cut-off; inactive = mostly below about 14%; note: read at 38.3 µM for the half of the compounds with a filed dose; 0% is about no effect
LASV entry inh: Lassa virus entry inhibition; Lassa virus pseudotype entry inhibition, cell reporter; Potency, µM (series often up to 37.9 µM), inactives show at the highest dose activity change, negative = inhibition, actives largely listed as inhibitors; actives 1.2% (n = 300,000); AID 540256; calls by dose curve; tested in HEK293 cells; note: potency is the fitted concentration of half-maximal effect; % is set by controls: 0 for no effect and ±100 for the full control effect; nearly all actives have a fitted effect of over 50% in size
* = called active by the depositor; ? = inconclusive; / = no result shown; + = active, no number; ! = repeats disagree; [ ] = dose if it differs, or a comment.

SMILES | Shiga inhibitor | Marburg entry inh | HCV inh | FMDV inh | CHX counter | LASV entry inh
COc1cc(CNC(C)c2ccccc2)cc(Br)c1OCc1ccc(F)cc1 (configuration not stated) | / | 3.5µM* | 22µM* | -30% | -3 | ?
COc1cccc(OC)c1C(=O)Nc1sc2c(c1C#N)CCC2 | 10 | -5% | -17% | -10% | 1 | ?
CC(C)CC(=O)Nc1cc2nn(-c3ccccc3)nc2cc1Cl | 115* | ? | 2% | 10% | 74* | ?
Cc1ccc(NC(=O)c2ccc(Cl)nc2)cc1 | 140* | / | 9% | 64% | 34* | /
Cc1ccc(CNc2ncnc3[nH]ncc23)cc1 | / | -8% | 10% | -26% | / | -6%
CCN(CC)CCCC(C)Nc1nccc2c(Cl)cccc12 (configuration not stated) | / | ? | 10µM* | -18% | / | ?
O=C(CCCOc1ccc(Cl)cc1Cl)NCc1ccccn1 | 41 | ? | ? | -3% | 6 | -1%[46.1 µM]
O=C1C=CC(=O)N1CCNc1ncc(C(F)(F)F)cc1Cl | -9 | ? | ? | 32µM* | -2 | ?
O=C(COc1ccc(F)cc1)Nc1ccc(-n2cnnn2)cc1 | -25 | -5% | 16% | -8% | -3 | -4%
CC(CN(C)Cc1ccccc1)OC(=O)c1ccc(F)cc1 (configuration not stated) | -17 | 5% | 0% | -27% | 0 | 8%
COc1ccc(C(=O)N2CCN(c3ccccc3OC)CC2)cc1 | 84 | / | 12% | -8% | 21 | /
Cc1ccc2oc(=O)n(CCOc3ccccc3)c2c1 | 39* | 0%[46.1 µM] | 21% | 7% | 35* | 5%
Cc1ccc(C(CC(=O)NCc2ccco2)c2ccccc2)c(O)c1 (configuration not stated) | -18 | -8% | -11% | -9% | -1 | 13%
O=C(CSc1nnc(-c2cccnc2)n1Cc1ccco1)Nc1nc(-c2ccc(F)cc2)cs1 | 8 | ? | 25µM* | 20µM* | -2 | -7%
CC(=O)Nc1cccc(/C(C)=N/NC(N)=S)c1 | -9 | 1%[46.1 µM] | -21% | 11% | 8 | 20%
CC(C)(C)OC(=O)N[C@@H](Cc1ccccc1)c1nnc(S(=O)(=O)Cc2cccc(F)c2)o1 | 33 | ? | ? | ? | 21* | ?
CC(=O)c1c(C)[nH]c(C(=O)Nc2ccc(Cl)c(S(=O)(=O)N(C)C)c2)c1C | 109* | / | ? | 33% | 24* | /
N#Cc1ccc(C(=O)NCC2CCCCC2)cc1 | 51* | / | 6% | 40% | 11* | /
CC(C)(C)NCC(O)COCc1ccc(Cl)cc1 (configuration not stated) | -13 | ? | 0% | -8% | 6 | -1%
CC(Sc1nnc(-c2ccccc2Br)o1)C(=O)N1CCOCC1 (configuration not stated) | 35 | 2%[46.1 µM] | 0% | 7% | 12 | 6%[46.1 µM]
COc1ccc(C(=O)NC(=S)NC2CCSC2=O)cc1 (configuration not stated) | 27* | 2% | 1% | 19% | 14 | 4%
COc1ccc(-c2noc(N3CCC(C(=O)Nc4cccc(OC)c4)CC3)n2)cc1 | 25* | / | 22µM* | -22% | 11* | /
Nc1cccc(C(=O)OCC(=O)c2ccccc2)c1 | + | ? | 18% | 21% | 44* | 5%
COc1ccc(C2CC(c3ccccc3)=NN2C(=O)CN2N=NC3C(=O)N(c4cccc(F)c4)C(=O)C32)cc1 (configuration not stated) | -9 | -44% | 7% | 1% | 11* | 4%
O=Cc1cc2ccccc2nc1SCc1ccc(Cl)c(Cl)c1 | -7 | 2.2µM* | 7% | ? | 12 | ?
SMILES | Shiga inhibitor | Marburg entry inh | HCV inh | FMDV inh | CHX counter | LASV entry inh
O=S(=O)(/N=C/c1c(O)ccc2ccccc12)c1ccccc1 | 18 | ? | 1% | -22% | 11* | 9%
Cc1ccc(NC(=O)NCc2ccc3c(c2)OCO3)cc1C | 43* | -2%[46.1 µM] | -5% | 44% | 23* | 20%
COC(=O)c1cc(Cl)c(NC(=O)/C=C/c2ccc(Cl)cc2Cl)cc1OC | 11 | ? | ? | -19% | -3 | ?
COCC(=O)Nc1cc(C(=O)NC2CCc3ccccc32)c2c(c1)nc(-c1ccncc1)n2C (configuration not stated) | / | / | / | -16% | / | /
O=C(Nc1cccc(-c2cccc(Cl)c2)c1)C1CCN(Cc2ccccn2)CC1 | 4 | ? | 10µM* | -20% | -5 | 10µM*
O=C(CCCC(=O)N1CCCC1)N1CCCC1 | 27* | ? | 22% | 20% | 19 | 13%
COCCN(CCOC)Cc1c(O)ccc2c1O/C(=C\c1ccco1)C2=O | 3 | -4%[46.1 µM] | 21% | -2% | -1 | -17%[46.1 µM]
CCOc1ccc(-c2cc(C(=O)N3CCCC3)c3ccccc3n2)cc1 | 31 | ? | -20% | 27% | 17 | 5%
CCc1ccc(-c2cc(C)no2)cc1S(=O)(=O)NCCc1ccccc1 | 19 | / | ? | 35% | 35* | /
COc1cc(Br)c(-c2sc(Nc3ccccc3)n[n+]2-c2ccc(F)cc2)cc1OC | -3 | / | 3% | 3% | -2 | /
CC(C)C[C@@H](CN1CCCC1CN1C(=S)NC[C@@H]1Cc1ccc(O)cc1)N1C[C@H](Cc2ccccc2)N(CC2CCCCCC2)C1=S (some centres not stated) | / | / | ? | 0% | / | /
O=C(Nc1cccc(Cl)c1)Nc1ccc2c(c1)OCO2 | 73* | ? | -17% | 56% | 48* | ?
O=C(Nc1cccnc1)c1cnc2ccccc2n1 | 70* | ? | 8% | 18% | 13* | ?
CCCCN(C)Cc1c(C(=O)N2CCc3ccccc3C2)nc2ccc(Cl)cn12 | 45 | ? | -1% | -28% | -3 | -7%[46.1 µM]
CNS(=O)(=O)c1cn(CC(=O)Nc2ccc(C)c(N(C)C)c2)cc1S(=O)(=O)NC | / | / | / | 27% | / | 6%[46.1 µM]
CN(C(=O)COC(=O)/C=C/c1ccc2c(c1)OCO2)c1c(N)n(Cc2ccccc2)c(=O)[nH]c1=O | / | 2% | -14% | 7% | / | -26%
CSc1ccc(C=O)cc1 | / | / | 36% | -18% | / | /
O=C(c1ccc2oc(CCc3ccccc3)nc2c1)N1CCC(O)CC1 | 75* | / | 8% | -5% | 52* | /
CC(C)(C)C(=O)Oc1cccc(Nc2ncnc3ccccc23)c1 | 10 | ? | 1% | -24% | 9.6* | -2%[46.1 µM]
COCCn1c(-c2ccc(Br)cc2)csc1=Nc1cccnc1 | 2 | ? | ? | 32µM* | -1 | /
CN(C)S(=O)(=O)N1CCC(Oc2ccc(C(=O)NC3Cc4ccccc4C3)cc2)CC1 | 106* | / | 3.5µM* | ? | 22* | /
Cc1cccc(N2CCN(C(=O)c3cccc(N4C(=O)C5C6C=CC(C6)C5C4=O)c3)CC2C)c1 (configuration not stated) | -7 | -17%[46.1 µM] | ? | -26% | 10 | ?
Cc1cn2c(=O)c(S(=O)(=O)N3CCN(c4cc(Cl)ccc4C)CC3)c(C)nc2s1 | / | / | / | -9% | / | 21%[46.1 µM]
CCOC(=O)c1[nH]c2ccc(OC)cc2c1NC(=S)N1CCN(c2cccc(Cl)c2)CC1 | 12 | 9% | ? | -18% | 4 | 2%
COC(=O)c1cc(-c2ccc(Cl)cc2)n[nH]1 | 47* | / | 4% | 50% | 38* | /
COc1ccccc1NC(=O)NCc1ccc2c(c1)OCO2 | -1 | -1% | -2% | / | 11* | /

Screens as filed in PubChem BioAssay.
